The text below walks through data of PubChem BioAssay (NCATS).

Active and inactive are the calls of the source. The call rests on the fitted dose curve; in most records, active means well fitted curve in the direction sought with a large enough effect (not every such curve was filed as active); inconclusive means small, poorly fitted or top-dose-only effect, or effect the other way, or another doubt; inactive means no such curve, though single readings can be large or run the other way.

The target in the assay is Pyruvate kinase PKM (Homo sapiens) (UniProt P14618). As to the kind of experiment: qHTS Assay for Activators of Human Muscle Pyruvate Kinase (AID 954). The settings on record: purified human muscle pyruvate kinase, luciferase-coupled luminescence, 1 h; series mostly up to 57.5 µM. The method, then: NIH Molecular Libraries Screening Centers Network [MLSCN]
Pyruvate kinase PKM (Homo sapiens), sequence (P14618 whole entry, looked up): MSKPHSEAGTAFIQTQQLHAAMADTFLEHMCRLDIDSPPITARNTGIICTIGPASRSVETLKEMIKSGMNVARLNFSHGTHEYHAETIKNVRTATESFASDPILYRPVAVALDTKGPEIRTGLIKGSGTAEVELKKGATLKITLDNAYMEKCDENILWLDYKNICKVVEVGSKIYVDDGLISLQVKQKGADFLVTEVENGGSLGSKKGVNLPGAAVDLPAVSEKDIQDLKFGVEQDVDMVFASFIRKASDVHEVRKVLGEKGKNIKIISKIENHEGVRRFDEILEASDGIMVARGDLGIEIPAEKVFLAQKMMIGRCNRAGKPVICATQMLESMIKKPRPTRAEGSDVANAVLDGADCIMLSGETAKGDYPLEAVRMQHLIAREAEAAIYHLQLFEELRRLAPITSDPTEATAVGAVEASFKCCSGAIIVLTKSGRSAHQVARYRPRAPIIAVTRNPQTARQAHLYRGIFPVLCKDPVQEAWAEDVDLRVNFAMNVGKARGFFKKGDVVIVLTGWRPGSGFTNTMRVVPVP
NIH Chemical Genomics Center [NCGC]
Wael M. Rabeh, Lyudmila Nedyalkova and Hee-Wan Park [Structural Genomics Consortium, 100 College St. Toronto, Ontario, Canada]
Human pyruvate kinase muscle 2 enzyme was supplied as a highly purified (>95% pure) preparation by the Structural Genomics Consortium in Toronto (Ontario, Canada) and was assayed for its ability to generate ATP from ADP using phosphoenolpyruvate (PEP) as a substrate. ATP generation was detected in a coupled reaction by luciferase-mediated luminescence, an ATP-dependent process. Pyruvate kinase substrates, PEP and ADP, were present in the assay at Km and approximately […]-fold below Km respectively. The enzyme was assayed at an intermediate level of activity to screen for inhibitors and activators.
NCGC Assay Protocol Summary:
Three uL of substrate mix (final concentration, 50 mM imidazole pH 7.2, 50 mM KCl, 7 mM MgCl2, 0.5 mM PEP, 0.1 mM ADP, 0.01% Tween 20, 0.05% BSA) was dispensed into 1536 well plates. 23 nL of compound were delivered by a pin tool and 1 uL of enzyme mix (final concentration, 0.1 nM pyruvate kinase, 50 mM imidazole pH 7.2, 0.05% BSA) was added. Plates were incubated at room temperature for 1 hour. Two uL of detection and kinase stop mix (PKLight, Cambrex) was added, the plates centrifuged, and luminescence read by a ViewLux (Perkin Elmer) at 5 second exposure/plate. Data were normalized to the uninhibited and AC100 inhibition (no enzyme or 110 uM N-methyl-2,3-diphenyl-1,2,4-thiadiazol-5-imine; CID: 682802; LOPAC-S-4063). To monitor activation, 0.3 nM pyruvate kinase was included in one control column.
With `S=C(Nc1ccccc1)Nc1nccs1`, the result was inactive.
For `CC#CCOC(=O)c1c(C)nc2sc3c(c2c1N)CC[C@@H](O)C3` the value was “inactive”; for `COc1ccccc1NC(=O)Nc1nc(-c2cccnc2)nc2ccccc12`, “inactive”; for `COc1ccc2c(c1)c(CC(=O)N1CCOCC1)c(C)n2C(=O)c1ccc(Cl)cc1`, “inactive”.
To `COc1ccc(CCN(C)CCC[C@@](C#N)(c2ccc(OC)c(OC)c2)C(C)C)cc1OC` belongs “inactive”; to `CC(N)=NCCCC[C@H](N)C(=O)O`, “inactive”.
For `CC(N)=NCCC[C@H](N)C(=O)O`, the result was inactive.
With `CCCCCCCCCCCCC/C=C\[C@@H](O)[C@@H](N)CO`, the compound was called inactive.
Turning to `CC(C)NC[C@@H](O)COc1ccc(CCOCC2CC2)cc1`, the result was inactive.
To `Cn1cnc2c(NC3CCCC3)ncnc21` belongs “inactive”.
Consider `COC(=O)C1=C(C)NC(C)=C([N+](=O)[O-])[C@H]1c1ccccc1C(F)(F)F`, for which the call was inactive.
To `NCCNS(=O)(=O)c1cccc2cnccc12` belongs “inactive”.
For `Nc1c(S(=O)(=O)O)cc(Nc2ccc(Nc3nc(Cl)nc(Nc4ccc(S(=O)(=O)O)cc4)n3)c(S(=O)(=O)O)c2)c2c1C(=O)c1ccccc1C2=O` the value was “inactive”; for `O=C1CC[C@H](N2C(=O)c3ccccc3C2=O)C(=O)N1`, “inactive”.
Consider `NCCCCCCNS(=O)(=O)c1cccc2c(Cl)cccc12`, for which the call was inactive.
For `C[C@@H]1CNCCN1S(=O)(=O)c1cccc2cnccc12` the value was “inactive”; for `S=C(S)O[C@@H]1C[C@@H]2C[C@H]1[C@@H]1CCC[C@H]21`, “inactive”.
Turning to `Cc1cccc(C)c1NC(=O)C[N+](C)(C)C`, the call was inactive.
With `CC(=O)N[C@@H](C(=O)O)C(C)(C)SN=O`, the call was inactive.
To `N#C/C(=C\c1ccc(O)c(O)c1)C(=O)Nc1ccccc1` belongs “inactive”; to `Fc1ccc(C(c2ccc(F)cc2)N2CCN(C/C=C\c3ccccc3)CC2)cc1`, “inactive”; to `CCCn1c(=O)c2[nH]c(-c3ccc(OCC(=O)Nc4ccc(C#N)cc4)cc3)nc2n(CCC)c1=O`, “inactive”.
`CC(N)=NCc1cccc(CN)c1`: the outcome was inactive.
For `C[C@@H]([C@H](O)c1ccc(O)cc1)N1CCC(Cc2ccccc2)CC1`, the compound was classed as inactive.
To `C[C@@H](CCc1ccc(O)cc1)NCCc1ccc(O)c(O)c1` belongs “inactive”; to `N[C@]1(C(=O)O)CCc2cc(C(=O)O)ccc21`, “inactive”.
To `CN(C)C/C=C(\c1ccc(Br)cc1)c1cccnc1` belongs “inactive”; to `Cc1ccc(/C(=C/CN2CCCC2)c2ccccn2)cc1`, “inactive”; to `NS(=O)(=O)c1cc2c(cc1Cl)N[C@@H]([C@@H]1C[C@@H]3C=C[C@H]1C3)NS2(=O)=O`, “inactive”.
For `N[C@H](Cc1ccc(Cl)cc1)C(=O)O` the value was “inactive”; for `Fc1cccc(/C=N\N=C/c2cccc(F)c2)c1`, “inactive”.
As for `CN1CCN(CCC=C2c3ccccc3Sc3ccc(S(=O)(=O)N(C)C)cc32)CC1`, the call was inactive.
As to `CC#C[C@]1(O)CC[C@H]2[C@@H]3CCC4=CC(=O)CCC4=C3[C@H](c3ccc(N(C)C)cc3)C[C@@]21C`, the result was inactive.
To `C[C@@H](/C=C\c1cccc(Oc2ccc(F)cc2)c1)N(O)C(N)=O` belongs “inactive”; to `Cc1cccc(/C=C\c2ccccc2)n1`, “inactive”; to `C#C[C@]1(O)CC[C@H]2[C@H]3CCC4=Cc5oncc5C[C@]4(C)[C@@H]3CC[C@]21C`, “inactive”.
For `CC[C@H](C)C(=O)O[C@H]1CCC=C2C=C[C@H](C)[C@H](CC[C@@H]3C[C@H](O)CC(=O)O3)[C@H]21` the value was “inactive”; for `C[C@@H]1CCN=C(N)S1`, “inactive”; for `N[C@H](CCC(=O)N[C@H](CSN=O)C(=O)NCC(=O)O)C(=O)O`, “inactive”.
On to `C[C@]12CC3CC(N)(C1)C[C@@](C)(C3)C2`, for which the compound was called inactive.
